Data taken from PubChem BioAssay AID1159580 (chemical genetic matrix, 2015).
Values joined by “and” are separate entries in the source; they are usually repeats but may differ in a detail not shown here. Identical values can stand only once. Out of some 5,500 compounds screened, about 2,000 (36%) were called active. Roughly 18% stayed inconclusive and do not appear here. Cut-off read from the data, not from the text of the source: active = normalized growth mostly below about 0.91 (no sharp cut-off); inconclusive = no clear call, values can overlap the other calls; inactive = mostly above about 0.92. Some of the results follow.

Experiment: chemical genetic growth profiling, strain panel (AID 1159580);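 note: tested at 20 µM; growth read once vehicle control cultures reached saturation at 30 °C; 1 = growth at the plate median or of vehicle wells; lower values mean less growth of the strain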
Settings: S. cerevisiae deletion strains, growth OD

Measured: normalized growth

O=c1cccc2n1CC1CC2CN2CCCC[C@@H]12 (some centres undefined)
inactive: locus YAL013W, strain DEP1, stronger effect = lower value 0.999 | locus YAL021C, strain ccr4, stronger effect = lower value 0.999 | locus YAL026C, strain drs2, stronger effect = lower value 0.983 | locus YAL030W, strain snc1, stronger effect = lower value 0.979 | locus YBL061C, strain skt5, stronger effect = lower value 0.983 | locus YBR009C, strain hhf1, stronger effect = lower value 0.947 | locus YBR021W, strain FUR4, stronger effect = lower value 1.01 | locus YBR023C, strain chs3, stronger effect = lower value 0.974 | locus YBR171W, strain sec66, stronger effect = lower value 0.974 | locus YBR229C, strain ROT2, stronger effect = lower value 0.953 | locus YBR231C, strain swc5, stronger effect = lower value 0.97 | locus YBR279W, strain paf1, stronger effect = lower value 0.988 | locus YCL011C, strain gbp2, stronger effect = lower value 0.983 | locus YCL016C, strain dcc1, stronger effect = lower value 0.976 | locus YCL029C, strain bik1, stronger effect = lower value 0.974 | locus YCL061C, strain MRC1, stronger effect = lower value 0.985 | locus YCL069W, strain vba3, stronger effect = lower value 0.98 | locus YCR088W, strain abp1, stronger effect = lower value 0.973 | locus YDL005C, strain med2, stronger effect = lower value 0.982 | locus YDL035C, strain GPR1, stronger effect = lower value 1 | locus YDL040C, strain nat1, stronger effect = lower value 0.961 | locus YDL074C, strain BRE1, stronger effect = lower value 1.01 | locus YDL101C, strain DUN1, stronger effect = lower value 0.992 | locus YDL134C, strain PPH21, stronger effect = lower value 0.989 | locus YDL185W, strain tfp1, stronger effect = lower value 0.971 | locus YDL192W, strain arf1, stronger effect = lower value 0.99 | locus YDR001C, strain nth1, stronger effect = lower value 0.968 | locus YDR069C, strain doa4, stronger effect = lower value 0.982 | locus YDR101C, strain arx1, stronger effect = lower value 1.03 | locus YDR137W, strain rgp1, stronger effect = lower value 0.994 | locus YDR150W, strain NUM1, stronger effect = lower value 0.992 | locus YDR159W, strain sac3, stronger effect = lower value 0.938 | locus YDR162C, strain NBP2, stronger effect = lower value 0.987 | locus YDR195W, strain ref2 0.946 | locus YDR297W, strain sur2, stronger effect = lower value 0.977 | locus YDR318W, strain mcm21, stronger effect = lower value 0.978 | locus YDR334W, strain swr1, stronger effect = lower value 0.978 | locus YDR335W, strain msn5, stronger effect = lower value 0.987 | locus YDR388W, stronger effect = lower value 0.985 | locus YDR392W, strain spt3, stronger effect = lower value 0.876 | locus YDR502C, strain sam2, stronger effect = lower value 0.981 | locus YEL003W, strain gim4, stronger effect = lower value 0.985 | locus YEL037C, strain rad23, stronger effect = lower value 0.983 | locus YEL061C, strain CIN8 (second series), stronger effect = lower value 0.974 | locus YEL061C, strain CIN8, stronger effect = lower value 0.991 | locus YER015W, strain faa2, stronger effect = lower value 0.976 | locus YER016W, strain bim1, stronger effect = lower value 0.971 | locus YER110C, stronger effect = lower value 0.972 | locus YER111C, strain swi4, stronger effect = lower value 0.977 | locus YER155C, strain BEM2 (second series), stronger effect = lower value 0.973 | locus YER155C, strain BEM2, stronger effect = lower value 1 | locus YER167W, strain BCK2, stronger effect = lower value 0.987 | locus YFR010W, strain ubp6, stronger effect = lower value 0.972 | locus YGL078C, strain dbp3, stronger effect = lower value 0.991 | locus YGL086W, strain mad1, stronger effect = lower value 1.04 | locus YGL167C, strain pmr1, stronger effect = lower value 0.968 | locus YGL173C, strain kem1, stronger effect = lower value 0.981 | locus YGL227W, strain vid30, stronger effect = lower value 0.974 | locus YGL240W, strain doc1, stronger effect = lower value 0.962 | locus YGL248W, strain PDE1, stronger effect = lower value 0.986 | locus YGL253W, strain hxk2, stronger effect = lower value 0.982 | locus YGR135W, strain pre9, stronger effect = lower value 0.982 | locus YGR229C, strain SMI1, stronger effect = lower value 0.993 | locus YGR252W, strain gcn5, stronger effect = lower value 0.968 | locus YHR013C, strain ard1, stronger effect = lower value 0.928 | locus YHR027C, strain rpn1, stronger effect = lower value 0.982 | locus YHR030C, strain SLT2, stronger effect = lower value 0.996 and 1.02 | locus YHR079C, strain IRE1 (second series), stronger effect = lower value 0.986 | locus YHR079C, strain IRE1, stronger effect = lower value 1.02 | locus YHR094C, strain hxt1, stronger effect = lower value 0.967 | locus YHR129C, strain ARP1, stronger effect = lower value 0.983 | locus YHR142W, strain chs7, stronger effect = lower value 1 | locus YHR200W, strain rpn10, stronger effect = lower value 0.975 | locus YIL066C, strain RNR3, stronger effect = lower value 0.987 | locus YIL073C, strain SPO22, stronger effect = lower value 0.967 | locus YIL125W, strain kgd1, stronger effect = lower value 0.986 | locus YIR030C, strain dcg1, stronger effect = lower value 0.984 | locus YJL092W, strain hpr5, stronger effect = lower value 0.981 | locus YJL095W, strain BCK1 (second series), stronger effect = lower value 0.978 | locus YJL095W, strain BCK1, stronger effect = lower value 1 and 1.01 | locus YJL115W, strain asf1, stronger effect = lower value 0.988 | locus YJL129C, strain trk1, stronger effect = lower value 0.982 | locus YJL134W, strain LCB3, stronger effect = lower value 0.983 | locus YJL154C, strain vps35, stronger effect = lower value 0.98 | locus YJL164C, strain tpk1, stronger effect = lower value 0.984 | locus YJL166W, strain qcr8, stronger effect = lower value 1.01 | locus YJL168C, strain set2, stronger effect = lower value 0.99 | locus YJL187C, strain SWE1 (second series), stronger effect = lower value 0.995 | locus YJL187C, strain SWE1, stronger effect = lower value 0.99
